# For some assays here: Results with a measured potency or affinity are listed apart. Activity calls are given as the source filed them.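 The calls were made as follows, unless noted: active = signal rise over 3 SD above mean of control wells given weak agonist, in both repeats and first screen; inactive = the rest.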
# Key:
# [1] = tested on: TRPC4 beta (transient receptor potential cation channel C4), mouse; assay: TRPC4 cation channel opening, retest – cell-based, Fluo4 calcium, HEK293 TRPC4beta/mu-opioid, duplicates, 10 µM, confirmation (AID 2426;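 active = fluorescence ratio normalized to control raised more than 50% in primary screen plus both repeat runs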); conditions: Fluo4 calcium fluorescence, at 10 µM; active compounds read high
# [2] = tested on: transient receptor potential cation channel C4 beta (TRPC4), mouse; assay: TRPC4 cation channel opening, second retest – cell-based, second round, Fluo4, HEK293 TRPC4beta/mu-opioid, 1 µM, confirmation (AID 2461;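 active = primary screen active and over 50% activation in each of two duplicate runs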); conditions: Fluo4 calcium fluorescence, at 1 µM; active compounds read high
# [3] = tested on: TRPC4 (transient receptor potential cation channel C4 beta), mouse; assay: potentiation of DAMGO EC20 TRPC4 response – cell-based, second round, Fluo-4, HEK293 TRPC4beta/mu-opioid, 1 µM, confirmation (AID 2554;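 active = primary screen hit whose fluorescence ratio, in both repeats, exceeds the weak agonist control mean by 3 SD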); conditions: DAMGO EC20, Fluo-4 calcium flux, at 1 µM; active compounds read high
# [4] = tested on: TRPC4 beta (transient receptor potential cation channel C4), mouse; assay: potentiation of DAMGO EC20 TRPC4 response – cell-based, Fluo-4, HEK293 TRPC4beta/mu-opioid, confirmation (AID 2555;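 active = primary screen hit whose calcium fluorescence ratio, in both repeats, exceeds the weak agonist control mean by 3 SD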); conditions: DAMGO EC20, Fluo-4 calcium flux, at 10 µM; active compounds read high
# [5] = molecular target: Short transient receptor potential channel 4 (Mus musculus) (UniProt Q9QUQ5); assay: blockers of DAMGO-evoked TRPC4 calcium flux – cell-based, Fluo4, HEK293 TRPC4beta/mu-opioid, confirmation (AID 2636;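 active = calcium signal cut by more than 3 SD below the full-agonist control yet still positive, in both repeats and the earlier primary screen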); conditions: at 10 µM; active compounds read high
# Chain of Short transient receptor potential channel 4 (Mus musculus) (Q9QUQ5 whole entry, looked up): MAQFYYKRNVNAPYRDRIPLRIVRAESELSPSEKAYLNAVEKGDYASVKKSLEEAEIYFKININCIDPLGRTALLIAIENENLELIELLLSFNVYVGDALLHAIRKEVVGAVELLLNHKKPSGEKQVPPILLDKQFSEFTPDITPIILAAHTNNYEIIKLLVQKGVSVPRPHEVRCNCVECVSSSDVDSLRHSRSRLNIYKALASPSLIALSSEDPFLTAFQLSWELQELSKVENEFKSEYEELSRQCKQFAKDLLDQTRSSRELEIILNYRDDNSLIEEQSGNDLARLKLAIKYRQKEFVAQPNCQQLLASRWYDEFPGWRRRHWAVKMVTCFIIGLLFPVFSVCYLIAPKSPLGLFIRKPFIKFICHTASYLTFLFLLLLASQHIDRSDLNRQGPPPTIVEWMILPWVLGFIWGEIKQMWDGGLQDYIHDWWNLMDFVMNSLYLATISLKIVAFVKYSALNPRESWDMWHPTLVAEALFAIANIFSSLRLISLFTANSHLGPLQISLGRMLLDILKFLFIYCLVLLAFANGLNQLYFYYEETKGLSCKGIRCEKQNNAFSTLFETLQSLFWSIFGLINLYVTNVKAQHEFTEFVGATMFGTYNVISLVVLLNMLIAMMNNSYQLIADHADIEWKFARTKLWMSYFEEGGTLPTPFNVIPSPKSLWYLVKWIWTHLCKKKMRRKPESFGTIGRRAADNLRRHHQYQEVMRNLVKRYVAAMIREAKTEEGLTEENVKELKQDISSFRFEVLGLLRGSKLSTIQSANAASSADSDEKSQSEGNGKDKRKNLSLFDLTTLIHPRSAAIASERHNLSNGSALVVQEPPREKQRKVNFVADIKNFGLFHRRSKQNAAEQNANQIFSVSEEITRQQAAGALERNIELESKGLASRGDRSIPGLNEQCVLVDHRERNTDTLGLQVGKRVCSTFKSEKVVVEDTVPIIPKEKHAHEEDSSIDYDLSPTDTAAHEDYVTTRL
# [6] = molecular target: Short transient receptor potential channel 4 (Mus musculus) (UniProt Q9QUQ5); assay: blockers of DAMGO-evoked TRPC4 calcium flux – cell-based, second round, Fluo4, HEK293 TRPC4beta/mu-opioid, 1 µM, confirmation (AID 2637;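 active = calcium signal ratio cut to more than 3 SD under the fully stimulated control mean yet still positive, in both repeats and the primary screen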); conditions: at 1 µM; active compounds read high
# [7] = molecular target: Short transient receptor potential channel 4 (Mus musculus) (UniProt Q9QUQ5); assay: calcium entry via TRPC4 opening agents – cell-based, HEK293 TRPC4/mu-opioid, Fluo-4 calcium, dose response (AID 434937;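 active = primary screen activator hit with a dose response curve and TRPC4 channel activation at any tested dose; inactive = no activation, no dose response, or not a primary hit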)
# [8] = molecular target: Short transient receptor potential channel 4 (Mus musculus) (UniProt Q9QUQ5); assay: potentiation of DAMGO-evoked TRPC4 calcium signal – cell-based, HEK293 TRPC4/mu-opioid, Fluo-4 calcium, EC20 DAMGO, dose response (AID 434941;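 active = earlier screen potentiator hit that boosts the TRPC4 ion channel at some dose, with a dose response; inactive = no potentiation, no dose response, or not a prior hit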;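 also: calcium entry triggered by an EC20 dose of DAMGO at the co-expressed mu-opioid receptor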)
# [9] = molecular target: Short transient receptor potential channel 4 (Mus musculus) (UniProt Q9QUQ5); assay: block of DAMGO-driven TRPC4 calcium entry – cell-based, HEK293 TRPC4/mu-opioid, Fluo-4 calcium, dose response (AID 434942;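 active = primary screen inhibitor hit that blocks the TRPC4 channel at some tested dose, yielding a dose curve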)
# [10] = molecular target: Short transient receptor potential channel 6 (Mus musculus) (UniProt Q61143); assay: TRPC6 blockade by TRPC4 inhibitor hits – cell-based, HEK293, membrane potential dye, duplicate, selectivity assay for TRPC4 inhibitor project, confirmation (AID 434948;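 active = active in primary screen and both duplicates, each dropping signal beyond three positive-control SD with fluorescence still positive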); conditions: HEK293 TRPC6, membrane potential dye fluorescence, at 10 µM; inhibition: active compounds read high, stimulated with maximal-effect acetylcholine unless noted; outcome: stimulated with maximal-effect acetylcholine unless noted
# Chain of Short transient receptor potential channel 6 (Mus musculus) (Q61143 whole entry, looked up): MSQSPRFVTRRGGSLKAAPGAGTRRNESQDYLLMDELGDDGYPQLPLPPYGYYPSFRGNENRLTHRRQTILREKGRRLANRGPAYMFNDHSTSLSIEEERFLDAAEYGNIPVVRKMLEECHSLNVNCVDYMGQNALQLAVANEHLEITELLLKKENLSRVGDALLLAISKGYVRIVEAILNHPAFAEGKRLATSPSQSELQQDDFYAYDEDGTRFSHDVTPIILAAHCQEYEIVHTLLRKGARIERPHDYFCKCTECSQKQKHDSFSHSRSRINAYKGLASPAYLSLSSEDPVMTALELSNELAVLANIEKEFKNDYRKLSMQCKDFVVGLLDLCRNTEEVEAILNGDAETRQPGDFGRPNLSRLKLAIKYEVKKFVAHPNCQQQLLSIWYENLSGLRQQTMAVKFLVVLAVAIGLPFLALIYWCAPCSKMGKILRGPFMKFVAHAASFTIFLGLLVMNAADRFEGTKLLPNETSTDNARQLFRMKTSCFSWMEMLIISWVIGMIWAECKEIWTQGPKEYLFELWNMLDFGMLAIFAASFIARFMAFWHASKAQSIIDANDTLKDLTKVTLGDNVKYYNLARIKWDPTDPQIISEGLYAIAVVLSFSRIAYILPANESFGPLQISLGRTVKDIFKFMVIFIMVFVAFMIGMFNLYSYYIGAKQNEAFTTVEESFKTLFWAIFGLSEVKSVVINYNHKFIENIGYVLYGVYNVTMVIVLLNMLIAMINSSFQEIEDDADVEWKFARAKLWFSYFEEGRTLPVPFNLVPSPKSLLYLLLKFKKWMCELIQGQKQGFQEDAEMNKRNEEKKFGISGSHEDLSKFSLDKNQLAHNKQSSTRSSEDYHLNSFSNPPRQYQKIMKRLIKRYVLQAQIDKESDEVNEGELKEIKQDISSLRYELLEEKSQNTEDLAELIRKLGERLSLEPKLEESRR
# [11] = molecular target: Short transient receptor potential channel 6 (Mus musculus) (UniProt Q61143); assay: TRPC6 opening by TRPC4 activator hits – cell-based, HEK293, membrane potential dye, duplicate, selectivity assay for TRPC4 activator project, confirmation (AID 434950;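 active = membrane potential signal rise above negative control mean plus 3 SD in both duplicates, also active in the earlier TRPC4 screen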); conditions: HEK293 TRPC6, membrane potential fluorescence, at 10 µM; activation: active compounds read high; outcome: activation
# [12] = molecular target: Short transient receptor potential channel 6 (Mus musculus) (UniProt Q61143); assay: positive modulators of mouse TRPC6 channel – HEK293 cells, membrane potential dye, duplicate, selectivity assay for TRPC4 potentiator project, confirmation (AID 434952;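 active = compound raising the membrane signal above positive-control mean plus 3 SD in both repeats, and a primary screen hit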); conditions: HEK293 TRPC6, membrane potential dye fluorescence, at 10 µM; maximal acetylcholine added after compound unless noted
# [13] = molecular target: Short transient receptor potential channel 4 (Mus musculus) (UniProt Q9QUQ5); assay: calcium flux activators in TRPC4/5HT1a cells, counter-screen for TRPC4 activator project, cell-based, second counter screen, HEK293 TRPC4/5HT1a, Fluo-4 (AID 434977;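 active = calcium signal rise above buffer-control mean plus 5 SD in both duplicates, and also a hit in the primary screen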); conditions: Fluo-4 calcium flux, at 10 µM; active compounds read high
# [14] = serotonin-gated TRPC4 signal block – cell-based, second counter screen, HEK293 TRPC4/5HT1a, Fluo-4, counter-screen for TRPC4 inhibitor project, confirmation (AID 434978;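 active = primary screen active whose calcium signal fell more than 3 SD beyond the full-serotonin control mean in both duplicate plates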;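 as to outcome: serotonin given first at submaximal then at maximal dose after compound preincubation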); conditions: Fluo-4 calcium flux, at 10 µM; inhibition: active compounds read high, serotonin added to trigger calcium flux unless noted; outcome: serotonin added to trigger calcium flux unless noted
# [15] = tested on: TRPC4 (mouse), co-expressed with 5HT1a in HEK293; assay: enhancement of serotonin-evoked TRPC4 response – cell-based, second counter screen, HEK293 TRPC4/5HT1a, Fluo-4, counter-screen for TRPC4 potentiator project, confirmation (AID 434979); conditions: Fluo-4 calcium flux, at 10 µM; outcome: serotonin added at its EC20 dose unless noted; potentiation: active compounds read high, serotonin added at its EC20 dose unless noted
# [16] = nonspecific calcium rise without TRPC4 – cell-based, HEK293 mu-opioid receptor line, counter-screen for TRPC4 activator project, confirmation (AID 449723;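 active = hit in primary screen, with calcium signal over 5 SD above buffer well mean in both duplicates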;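 also: counter screen cells carry the mu-opioid receptor alone and lack TRPC4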); conditions: HEK293 mu-opioid cells, Fluo-4 calcium fluorescence, at 10 µM; active compounds read high
# [17] = nonspecific potentiation of DAMGO calcium response – cell-based, HEK293 mu-opioid receptor line, counter-screen for TRPC4 allosteric potentiator project, confirmation (AID 449724;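 active = calcium signal rise more than 3 SD above the low-dose agonist control mean, in both duplicate plates and the primary screen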); conditions: HEK293 mu-opioid receptor cells, Fluo-4 calcium flux, at 10 µM; compound added before EC20 DAMGO stimulus unless noted
structure (smiles),measurement,setting,value
CCCCN1C(=O)NC(=O)C2(Cc3c(nc4c(C)cccn4c3=O)N3CCc4ccccc4C32)C1=O (stereo unspecified),outcome,[1],inactive
same,outcome,[2],inactive
same,outcome,[3],inactive
same,potentiation,[4],23% (active)
same,outcome,[5],inactive
same,outcome,[6],inactive
same,outcome,[7],inactive
same,outcome,[8],inactive
same,outcome,[9],inactive
same,outcome,[10],inactive [setting not given]
same,outcome,[11],inactive
same,outcome,[12],inactive [setting not given]
same,outcome,[13],inactive
same,outcome,[14],inactive [setting not given]
same,potentiation,[15],37.1% [active compounds read high] (active)
same,outcome,[16],inactive
same,outcome,[17],inactive [setting not given]
c1ccc2nc(OCCN3CC3)ccc2c1,outcome,[1],inactive
same,outcome,[2],inactive
same,outcome,[3],inactive
same,potentiation,[4],17% (active)
same,outcome,[5],inactive
same,outcome,[6],inactive
same,outcome,[7],inactive
same,outcome,[8],inactive
same,outcome,[9],inactive
same,outcome,[10],inactive
same,outcome,[11],inactive
same,outcome,[12],inactive
same,outcome,[13],inactive
same,outcome,[14],inactive
same,potentiation,[15],16.5% (active)
same,outcome,[16],inactive
same,outcome,[17],inactive
CC(Cc1ccccc1)NCC(=O)Nc1cc(N(C)C)nc2ccccc12 (stereo unspecified),outcome,[1],inactive
same,outcome,[2],inactive
same,outcome,[3],inactive
same,outcome,[4],inactive
same,inhibition,[5],82% (active)
same,outcome,[6],inactive
same,outcome,[7],inactive
same,outcome,[8],inactive
same,outcome,[9],inactive
same,outcome,[10],inactive
same,outcome,[11],inactive
same,outcome,[12],inactive
same,outcome,[13],inactive
same,inhibition,[14],46% (active)
same,outcome,[15],inactive
same,outcome,[16],inactive
same,outcome,[17],inactive
CCNCCNc1ccc([N+](=O)[O-])c2cccnc12,outcome,[1],inactive
same,outcome,[2],inactive
same,potentiation,[3],11% (active)
same,outcome,[4],inactive
same,outcome,[5],inactive
same,outcome,[6],inactive
same,outcome,[7],inactive
same,outcome,[8],inactive
same,outcome,[9],inactive
same,outcome,[10],inactive
same,outcome,[11],inactive
same,outcome,[12],inactive
same,outcome,[13],inactive
same,outcome,[14],inactive
same,outcome,[15],inactive
same,outcome,[16],inactive
same,outcome,[17],inactive
Oc1c(Br)cc(Br)cc1CN1CCN(Cc2ccccc2)CC1,outcome,[1],inactive
same,outcome,[2],inactive
same,outcome,[3],inactive
same,potentiation,[4],44% (active)
same,outcome,[5],inactive
same,outcome,[6],inactive
same,outcome,[7],inactive
same,outcome,[8],inactive
same,outcome,[9],inactive
same,outcome,[10],inactive [setting not given]
same,outcome,[11],inactive
same,outcome,[12],inactive [setting not given]
same,outcome,[13],inactive
same,outcome,[14],inactive [setting not given]
same,potentiation,[15],20.2% [active compounds read high] (active)
same,outcome,[16],inactive
same,outcome,[17],inactive [setting not given]
CC(Cc1ccccc1Sc1ccccc1)N(C)C (stereo unspecified),outcome,[1],inactive
same,outcome,[2],inactive
same,outcome,[3],inactive
same,outcome,[4],inactive
same,outcome,[5],inactive
same,outcome,[6],inactive
same,outcome,[7],inactive
same,outcome,[8],inactive
same,outcome,[9],inactive
same,outcome,[10],inactive
same,outcome,[11],inactive
same,outcome,[12],inactive
same,outcome,[13],inactive
same,outcome,[14],inactive
same,outcome,[15],inactive
same,outcome,[16],inactive
same,outcome,[17],inactive
CCN1CCN(c2cc(N3CCCC3)c([N+](=O)[O-])cc2F)CC1,outcome,[1],inactive
same,outcome,[2],inactive
same,potentiation,[3],31% (active)
same,potentiation,[4],11% (active)
same,outcome,[5],inactive
same,outcome,[6],inactive
same,outcome,[7],inactive
same,outcome,[8],inactive
same,outcome,[9],inactive
same,outcome,[10],inactive
same,outcome,[11],inactive
same,outcome,[12],inactive
same,outcome,[13],inactive
same,outcome,[14],inactive
same,potentiation,[15],17.9% (active)
same,outcome,[16],inactive
same,outcome,[17],inactive
CC(C)CNc1c2c(nc3ccccc13)CCC2,outcome,[1],inactive
same,outcome,[2],inactive
same,outcome,[3],inactive
same,outcome,[4],inactive
same,outcome,[5],inactive
same,outcome,[6],inactive
same,outcome,[7],inactive
same,outcome,[8],inactive
same,outcome,[9],inactive
same,outcome,[10],inactive
same,outcome,[11],inactive
same,outcome,[12],inactive
same,outcome,[13],inactive
same,outcome,[14],inactive
same,outcome,[15],inactive
same,outcome,[16],inactive
same,outcome,[17],inactive
C#CCN1C(=O)C2(C(C#N)=C(N)OC(C)=C2C(=O)OCc2ccccc2)c2ccccc21 (stereo unspecified),outcome,[1],inactive
same,outcome,[2],inactive
same,outcome,[3],inactive
same,potentiation,[4],11% (active)
same,outcome,[5],inactive
same,outcome,[6],inactive
same,outcome,[7],inactive
same,outcome,[8],inactive
same,outcome,[9],inactive
same,outcome,[10],inactive
same,outcome,[11],inactive
same,outcome,[12],inactive
same,outcome,[13],inactive
same,outcome,[14],inactive
same,potentiation,[15],28.9% (active)
same,outcome,[16],inactive
same,outcome,[17],inactive
CCN1CC2C3CCC(C)(O3)C2C1 (stereo unspecified),outcome,[1],inactive
same,outcome,[2],inactive
same,outcome,[3],inactive
same,outcome,[4],inactive
same,outcome,[5],inactive
same,outcome,[6],inactive
same,outcome,[7],inactive
same,outcome,[8],inactive
same,outcome,[9],inactive
same,outcome,[10],inactive
same,outcome,[11],inactive
same,outcome,[12],inactive
same,outcome,[13],inactive
same,outcome,[14],inactive
same,outcome,[15],inactive
same,outcome,[16],inactive
same,outcome,[17],inactive
COC(=O)C(Cc1ccc(N(CCCl)CCCl)cc1)N=Cc1ccccc1O (stereo unspecified),outcome,[1],inactive
same,outcome,[2],inactive
same,outcome,[3],inactive
same,outcome,[4],inactive
same,outcome,[5],inactive
same,outcome,[6],inactive
same,outcome,[7],inactive
same,outcome,[8],inactive
same,outcome,[9],inactive
same,outcome,[10],inactive
same,outcome,[11],inactive
same,outcome,[12],inactive
same,outcome,[13],inactive
same,outcome,[14],inactive
same,outcome,[15],inactive
same,outcome,[16],inactive
same,outcome,[17],inactive
CN(C)CCn1cnc2ccccc21,outcome,[1],inactive
same,outcome,[2],inactive
same,outcome,[3],inactive
same,outcome,[4],inactive
same,outcome,[5],inactive
same,outcome,[6],inactive
same,outcome,[7],inactive
same,outcome,[8],inactive
same,outcome,[9],inactive
same,outcome,[10],inactive
same,outcome,[11],inactive
same,outcome,[12],inactive
same,outcome,[13],inactive
same,outcome,[14],inactive
same,potentiation,[15],19.9% (active)
same,outcome,[16],inactive
same,outcome,[17],inactive
CN1CCN(c2cccc3c2C(=O)c2ccccc2C3=O)CC1,outcome,[1],inactive
same,outcome,[2],inactive
same,potentiation,[3],16% (active)
same,potentiation,[4],8% (active)
same,outcome,[5],inactive
same,outcome,[6],inactive
same,outcome,[7],inactive
same,outcome,[8],inactive
same,outcome,[9],inactive
same,outcome,[10],inactive
same,outcome,[11],inactive
same,outcome,[12],inactive
same,outcome,[13],inactive
same,outcome,[14],inactive
same,outcome,[15],inactive
same,outcome,[16],inactive
same,outcome,[17],inactive
